D1 potentiator: potentiators of human D1 dopamine receptor. HEK293 TREx D1 cells, calcium flux, dopamine EC20 potentiation. P21728. hit rate 0.036% among 360,000. potentiation, % at 10 µM. AID 504651; in the data active = potentiation above about 30%; also: 0% is about no effect
D1 antagonist: antagonists of human D1 dopamine receptor; HEK293 TREx D1 cells, calcium flux, dopamine EC80; active compounds read low; activity change, negative = inhibition, % at 10 µM; hit rate 3.2% among 360,000; AID 504652; in the data active = activity change below about -30%; also: % is scaled to controls: 0 for no effect and ±100 for the full control effect
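Using tetracycline-induced force-coupled D1 Hek293 cells and a calcium dye, signals were followed for 180 s after compound, then for 180 s after EC80 dopamine, to detect inhibitors.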
D1 ag: human D1 receptor agonism | AID 504660 | HEK293 T-REx D1 cells, calcium flux, agonist mode | activation, % at 2 µM | hit rate 1% among 360,000; in the data active = activation above about 30%; also: 0% is about no effect
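Agonism was scored from calcium flux recorded over 180 s (1 read/s) after pintool compound addition, following a 10-cycle baseline. Cells were inducible force-coupled HEK293 TREx D1, plated overnight at 30 C and loaded with no-wash calcium dye.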
D3 ag: activates the human D3 dopamine receptor; D3R DiscoveRx beta-arrestin cells, luminescence, 90 min; max activation, %; hit rate 0.58% among 410,000; in the data active = max activation above about 30%; also: 0% is about no effect
Target sequence (P35462 whole entry, looked up): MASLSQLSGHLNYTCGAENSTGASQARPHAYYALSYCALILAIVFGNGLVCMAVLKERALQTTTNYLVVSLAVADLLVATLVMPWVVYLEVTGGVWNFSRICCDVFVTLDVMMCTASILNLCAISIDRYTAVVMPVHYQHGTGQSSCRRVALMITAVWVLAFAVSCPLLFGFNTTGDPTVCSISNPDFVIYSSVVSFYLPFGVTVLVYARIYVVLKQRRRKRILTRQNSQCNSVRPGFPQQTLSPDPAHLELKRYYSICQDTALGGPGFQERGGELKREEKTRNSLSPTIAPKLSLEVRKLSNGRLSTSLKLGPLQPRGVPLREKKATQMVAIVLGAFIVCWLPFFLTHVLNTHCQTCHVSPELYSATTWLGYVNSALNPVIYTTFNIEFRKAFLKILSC
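Cells at 1500/well, incubated overnight, then treated with pinned compounds (dopamine as control) for 90 min at 37 degrees C. DiscoveRx reagent added for 30 - 60 minutes at room temperature; luminescence read.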
DRD3 antagonist: D3 dopamine receptor (human) antagonism; hit rate 2.5% among 360,000; max response, negative = inhibition, %; D3R cells, DiscoveRx beta-arrestin luminescence, antagonist mode; active compounds read low; in the data active = max response below about -50%; inconclusive = no clear call, values can overlap the other calls; also: % is scaled to controls: 0 for no effect and ±100 for the full control effect
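Cells plated overnight at 1500 cells/well, then exposed to library compounds with dopamine controls for 90 minutes at 37 degrees C. DiscoveRx reagent added for 30–60 minutes at room temperature; luminescence read, quantitative HTS format.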
* marks the source's active call; other numbers are inactive results. In the library only some 6% were active in any assay of this set; here they are far more common.

What do the screens show for `OCC1(CCc2ccccc2)CCN(C/C=C/c2ccccc2)CC1`?
D1 potentiator: -4; D1 antagonist: -8; D1 ag: 22; D3 ag: -23; DRD3 antagonist: -54*

What do the screens show for `CCO[C@@H]1O[C@H](C(COCc2ccccc2)OCc2ccccc2)[C@H](OCc2ccccc2)[C@H]1O` (some centres not stated)?
D3 ag: -1

Results for O=C1C=CC(O)(c2cc(=O)c3c(O)cc(O)cc3o2)C=C1 ?
D1 potentiator: -4; D1 antagonist: 6; D1 ag: -1; D3 ag: -32; DRD3 antagonist: -80*

What do the screens show for `Cc1nc(SCC(=O)NCC2COc3ccccc3O2)c2c(C)c(C)sc2n1` (configuration not stated)?
D1 potentiator: -1; D1 antagonist: 15; D1 ag: 1; D3 ag: 93*; DRD3 antagonist: -26

How did CCOc1ccc(NC(=O)Cn2c(=O)n(CC(=O)NCc3ccccc3Cl)c(=O)c3sccc32)cc1 do in these assays?
D1 potentiator: -1; D1 antagonist: 1; D1 ag: 1; D3 ag: -13

What do the screens show for `O=C(NCCN1CCCCC1)Nc1cccc(C(F)(F)F)c1`?
D1 potentiator: -5; D1 antagonist: -18; D1 ag: 4; D3 ag: -12; DRD3 antagonist: -58*

What do the screens show for `CC1(C(=O)Nc2ccc3c(c2)OCCO3)CN(S(C)(=O)=O)CC(=O)N1CCc1c[nH]c2ccccc12` (configuration not stated)?
D3 ag: 1; DRD3 antagonist: 1

What do the screens show for `O=C(O)c1ccc[nH]c1=S`?
D1 potentiator: 0; D1 antagonist: -14; D1 ag: 1; D3 ag: 5; DRD3 antagonist: -14

Results for CC(C)C[C@@H]1O[C@H](CCc2ccccc2)Cc2[nH][nH]c(=O)c21 ?
D3 ag: 0; DRD3 antagonist: inconclusive

Results for Cc1ccc(OCCN2CCN(C(=O)CCC(=O)Nc3nnc(C(C)C)s3)CC2)cc1 ?
D1 potentiator: -2; D1 antagonist: -17; D1 ag: 7; D3 ag: 33*; DRD3 antagonist: -20

How did CCc1ccccc1-n1nnnc1SCC(=O)Nc1ccc(N2CCN(C)CC2)cc1 do in these assays?
D1 potentiator: -6; D1 antagonist: -60*; D1 ag: 3; D3 ag: -3; DRD3 antagonist: -2

What do the screens show for `CSC1=NCCN1C(=O)Cc1ccc(-c2ccccc2)cc1`?
D1 potentiator: -10; D1 antagonist: -40*; D1 ag: 16; D3 ag: 2; DRD3 antagonist: 4

What do the screens show for `O=C(CCCOc1ccccc1)N1CCc2ccccc2C1`?
D1 potentiator: -2; D1 antagonist: -5; D1 ag: 0; D3 ag: -8; DRD3 antagonist: -1

How did CCC(=O)c1ccc(OCC(O)Cn2nnc3ccccc32)cc1 (configuration not stated) do in these assays?
D1 potentiator: -2; D1 antagonist: 24; D1 ag: 3; D3 ag: -15; DRD3 antagonist: -24

What do the screens show for `Cc1ccc(-c2nc(CN3CCCCC3)cc(CN3CCCCC3)c2O)cc1`?
D1 potentiator: -7; D1 antagonist: -3; D1 ag: 10; D3 ag: -15; DRD3 antagonist: -55*

What do the screens show for `CCC(CC)C(=O)Nc1ccc(OCc2cc(=O)n3ccc(C)cc3n2)cc1`?
D1 potentiator: -3; D1 antagonist: -5; D1 ag: 0; D3 ag: -1

Results for Cc1ccc(O)c(NC(=O)CSc2n[nH]c(C)c2[N+](=O)[O-])c1 ?
D1 potentiator: -7; D1 antagonist: -34*; D1 ag: 16; D3 ag: 18; DRD3 antagonist: 18

How did Cc1ccc(S(=O)(=O)Cn2cnnn2)cc1 do in these assays?
D1 potentiator: 0; D1 antagonist: -6; D1 ag: 3; D3 ag: -1; DRD3 antagonist: -78*

Results for O=C(CNc1ccccc1)N/N=C/c1cc([N+](=O)[O-])ccc1N1CCCC1 ?
D1 potentiator: -9; D1 antagonist: -31*; D1 ag: 2; D3 ag: -15; DRD3 antagonist: inconclusive

Results for Cc1cc(Br)ccc1OCCNCc1ccccc1 ?
D1 potentiator: -7; D1 antagonist: -2; D1 ag: 13; D3 ag: -10; DRD3 antagonist: -70*

How did COCCCNc1c2c3c(cccc3[nH]c1=O)C(=O)c1ccccc1-2 do in these assays?
D1 antagonist: -53*; D1 ag: 809*; D3 ag: 0; DRD3 antagonist: 27

Results for CC(C)C[C@H](N)c1nnc(S(=O)(=O)Cc2ccc(F)cc2)o1 ?
D1 potentiator: -16; D1 antagonist: -70*; D1 ag: 10; D3 ag: -14; DRD3 antagonist: inconclusive

What do the screens show for `COc1ccc(C(=O)/C=C/c2ccccc2)c(OC)c1`?
D1 potentiator: 2; D1 antagonist: -11; D1 ag: -4; D3 ag: -2; DRD3 antagonist: 11

Results for COC(=O)[C@@]12C[C@@H](CC(=O)N3CCN(C(=O)C4CC4)CC3)C(=O)N(Cc3ccco3)C1=CCC(C)(C)C2 ?
D3 ag: 6; DRD3 antagonist: 1

What do the screens show for `CC(=O)Nc1c(C)nn(-c2ccccc2)c1N1CCC(C(=O)Nc2cccc(C(F)(F)F)c2)CC1`?
D1 potentiator: 1; D1 antagonist: -27; D1 ag: 2; D3 ag: 2

Results for CCc1nc2ccc(C(=O)Nc3cc(-c4ccccc4)ccc3OC)cn2c1N(C)CCC(C)C ?
D3 ag: 15; DRD3 antagonist: 60

How did CNC(=S)Nc1cc(C)ccc1OC(F)F do in these assays?
D1 potentiator: -2; D1 antagonist: 3; D1 ag: 1; D3 ag: -8; DRD3 antagonist: 12

What do the screens show for `COc1ccc(OCCOc2ccc(N(C)S(=O)(=O)c3ccccc3)cc2)cc1`?
D1 potentiator: -2; D1 antagonist: -27; D1 ag: 42*; D3 ag: 3; DRD3 antagonist: -11

Results for CCN(Cc1ccc2c(c1)OCCO2)C(=O)CSc1nc(C)nc2sc(C)c(C)c12 ?
D1 antagonist: -20; D1 ag: 9; D3 ag: 31*; DRD3 antagonist: 54

How did CCN1CCN(C(=S)c2ccc(Cl)cc2)CC1 do in these assays?
D1 potentiator: -6; D1 antagonist: -1; D1 ag: 0; D3 ag: -2; DRD3 antagonist: -69*

How did Cc1ccc2ncc3c(-c4ccc(F)cc4)nn(CC(=O)Nc4ccccc4C)c3c2c1 do in these assays?
D1 potentiator: -5; D1 antagonist: -13; D1 ag: 7; D3 ag: 6

What do the screens show for `CCN(c1ccccc1)S(=O)(=O)c1ccc(F)cc1`?
D1 potentiator: -1; D1 antagonist: 3; D1 ag: 1; D3 ag: 1; DRD3 antagonist: -53*

What do the screens show for `Ic1ccc(N2CCN(Cc3c[nH]c4ncccc34)CC2)cc1`?
D1 potentiator: -3; D1 antagonist: -2; D1 ag: -1; D3 ag: -88; DRD3 antagonist: -58*
